# This is one part of a sample in which the strongest signals are shown more often than they occur.
# B1: Blon2355mut (Bifidobacterium longum) (protein)
# chain: MVQEPTLEWHVIPEPTNVEPLVGTCSLPLSGTVVEQRGADDAEAVFARQLVDDIKRVCGGRWQVASGEVQREVTLRTSPSLDDWSYVLEVSPDGVVITGSGFEGVRDGVQTLRQIIRQIGLTIPCMVIRDRPAFSTRGYYLDVTRGRVPSMAWLKSWVDRLCFYKYNQFQLYIEHTFQFNGLSEVWRGADPLTSSDILELDSYCAARGIELVPSVSTFGHHYTALRTRQLRDLGEFPEDADRPFSLIERMTHHTLNITDERSYEFSTSLIDELMPLFRSRKFNICANETFDLGKGRSKQESAKRGVGAMYADFVERLCRHVDDRGHDVMVWADVALEHPEIIDTLPKNITWLNWQYEPNVDDGTTAALADAGATQMVCPAVWCWNALIPRIDDAWNNITRMARHGRAHDVSGMLVTDWGDFGHVNDPRMSVPGMIFGAQQSWNPDAELSEVDMLSRISTIEYGDHTGSVVGALRGASAKGGFSWSDLVTYLELDDGRGGCNTEIVRVMGCLEAYRNDLPQSGQARLADARVSMLRTLRDSILAGRELNGKLDDAAKDITQLLRVAGDPSSAAVWSLAIDGQRLLNRVGLALLAAHGVVRQDEAGIDAAKLADELECWTEQYSRLWHEVSRQSELARIQHVVWRAADVLRSI
# Columns and labels:
# Experiment in all cases: glycan array binding signal (z-score within array); higher = stronger binding
# Details in all cases: glycan notation: IUPAC condensed, linker removed
# [1] = target: Fuc(a1-2)Gal(b1-3)GalNAc(b1-3)Gal
# Outline: (§1)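 The binding signal is a Z-score computed within each array. Data were drawn from 3228 arrays in the Consortium for Functional Glycomics database, restricted to those with a known protein sequence. Scores were averaged over arrays of the same protein sequence at different concentrations or buffers, and over linkers, and negative values can be taken as non-binding.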
# [2] = target: Fuc(a1-2)Gal(b1-3)GlcNAc(b1-2)Man(a1-3)[Fuc(a1-2)Gal(b1-3)GlcNAc(b1-2)Man(a1-6)]Man(b1-4)GlcNAc(b1-4)GlcNAc
# Outline: as §1
# [3] = target: Fuc(a1-2)Gal(b1-4)GlcNAc(b1-3)[Fuc(a1-2)Gal(b1-4)GlcNAc(b1-6)]GalNAc
# Outline: as §1
# [4] = target: Fuc(a1-2)Gal3S(b1-4)GlcNAc
# Outline: as §1
# [5] = target: Fuc(a1-2)[Gal(a1-3)]Gal(b1-4)Glc
# Outline: as §1
# [6] = target: Fuc(a1-2)[Gal(a1-3)]Gal(b1-4)GlcNAc(b1-2)Man(a1-3)[Fuc(a1-2)[Gal(a1-3)]Gal(b1-4)GlcNAc(b1-2)Man(a1-6)]Man(b1-4)GlcNAc(b1-4)GlcNAc
# Outline: as §1
# [7] = target: Fuc(a1-3)[Gal(b1-4)]GlcNAc(b1-4)Gal(b1-4)[Fuc(a1-3)]GlcNAc(b1-4)Gal(b1-4)[Fuc(a1-3)]GlcNAc
# Outline: as §1
# [8] = target: Fuc(a1-3)[Gal3S(b1-4)]GlcNAc6S
# Outline: as §1
# [9] = target: Fuc(a1-3)[GalNAc(b1-4)]GlcNAc
# Outline: as §1
# [10] = target: Gal(a1-3)Fuc(a1-2)Gal(b1-4)GlcNAc(b1-3)[Gal(a1-3)Fuc(a1-2)Gal(b1-4)GlcNAc(b1-6)]GalNAc
# Outline: as §1
# [11] = target: Gal(a1-3)[Gal(a1-4)]Gal(b1-4)GlcNAc
# Outline: as §1
# [12] = target: Gal(b1-3)GalNAc(a1-3)[Fuc(a1-2)]Gal(b1-4)Glc
# Outline: as §1
# [13] = target: Gal(b1-3)[Fuc(a1-4)]GlcNAc(b1-3)Gal(b1-3)[Fuc(a1-4)]GlcNAc
# Outline: as §1
# [14] = target: Gal(b1-4)GalNAc(b1-3)[Fuc(a1-2)]Gal(b1-4)GlcNAc
# Outline: as §1
# [15] = target: Gal(b1-4)GlcNAc(b1-2)Man(a1-3)[Gal(b1-4)GlcNAc(b1-2)Man(a1-6)]Man(b1-4)GlcNAc(b1-4)GlcNAc
# Outline: as §1
# [16] = target: Gal(b1-4)GlcNAc(b1-2)Man(a1-3)[Gal(b1-4)GlcNAc(b1-2)Man(a1-6)][GlcNAc(b1-4)]Man(b1-4)GlcNAc(b1-4)[Fuc(a1-6)]GlcNAc
# Outline: as §1
# [17] = target: Gal(b1-4)GlcNAc(b1-2)[Gal(b1-4)GlcNAc(b1-6)]Man(a1-6)[GlcNAc(b1-4)][Gal(b1-4)GlcNAc(b1-2)[Gal(b1-4)GlcNAc(b1-4)]Man(a1-3)]Man(b1-4)GlcNAc(b1-4)[Fuc(a1-6)]GlcNAc
# Outline: as §1
# [18] = target: Gal(b1-4)GlcNAc(b1-3)Gal(b1-3)GlcNAc
# Outline: as §1
# [19] = target: Gal(b1-4)GlcNAc(b1-3)Gal(b1-4)Glc
# Outline: as §1
# Gal3S(b1-4)Glc = target: Gal3S(b1-4)Glc
# Outline: as §1
# [20] = target: Gal3S(b1-4)[Fuc(a1-3)]Glc6S
# Outline: as §1
# Gal4S6S(b1-4)GlcNAc = target: Gal4S6S(b1-4)GlcNAc
# Outline: as §1
# Gal6S(b1-4)Glc6S = target: Gal6S(b1-4)Glc6S
# Outline: as §1
# GalNAc(b1-3)GlcNAc = target: GalNAc(b1-3)GlcNAc
# Outline: as §1
# GalNAc(b1-4)GlcNAc = target: GalNAc(b1-4)GlcNAc
# Outline: as §1
# [21] = target: GalNAc(b1-4)GlcNAc(b1-3)GalNAc(b1-4)GlcNAc
# Outline: as §1
# GalNAc6S(b1-4)GlcNAc = target: GalNAc6S(b1-4)GlcNAc
# Outline: as §1
# [22] = target: Glc(a1-4)Glc(a1-4)Glc(a1-4)Glc
# Outline: as §1
# [23] = target: GlcNAc(a1-4)Gal(b1-4)GlcNAc
# Outline: as §1
# [24] = target: GlcNAc(a1-4)Gal(b1-4)GlcNAc(b1-3)Gal(b1-4)GlcNAc
# Outline: as §1
# [25] = target: GlcNAc(b1-2)Man(a1-3)[GlcNAc(b1-2)Man(a1-6)]Man(b1-4)GlcNAc(b1-4)GlcNAc
# Outline: as §1
# [26] = target: GlcNAc(b1-3)Gal(b1-4)GlcNAc(b1-3)Gal(b1-4)GlcNAc(b1-3)Gal(b1-4)GlcNAc(b1-3)Gal(b1-4)GlcNAc(b1-2)Man(a1-3)[GlcNAc(b1-3)Gal(b1-4)GlcNAc(b1-3)Gal(b1-4)GlcNAc(b1-3)Gal(b1-4)GlcNAc(b1-3)Gal(b1-4)GlcNAc(b1-2)Man(a1-6)]Man(b1-4)GlcNAc(b1-4)[Fuc(a1-6)]GlcNAc
# Outline: as §1
# [27] = target: GlcNAc(b1-3)Gal(b1-4)GlcNAc(b1-3)[GlcNAc(b1-3)Gal(b1-4)GlcNAc(b1-3)]GalNAc
# Outline: as §1
# [28] = target: GlcNAc(b1-3)[GlcNAc(b1-6)]GalNAc
# Outline: as §1
# [29] = target: Neu5Ac(a2-3)Gal(b1-3)[Fuc(a1-4)]GlcNAc(b1-3)Gal(b1-3)[Fuc(a1-4)]GlcNAc
# Outline: as §1
# [30] = target: Neu5Ac(a2-3)Gal(b1-3)[Neu5Ac(a2-6)]GlcNAc(b1-3)[Fuc(a1-3)[Gal(b1-4)]GlcNAc(b1-6)]Gal(b1-4)Glc
# Outline: as §1
# Neu5Ac(a2-3)Gal(b1-4)Glc = target: Neu5Ac(a2-3)Gal(b1-4)Glc
# Outline: as §1
# [31] = target: Neu5Ac(a2-3)Gal(b1-4)[Fuc(a1-3)]GlcNAc(b1-2)Man
# Outline: as §1
# [32] = target: Neu5Ac(a2-3)Gal(b1-4)[Fuc(a1-3)]GlcNAc(b1-6)[Neu5Ac(a2-3)Gal(b1-3)]GalNAc
# Outline: as §1
# [33] = target: Neu5Ac(a2-6)Gal(b1-4)GlcNAc(b1-2)Man(a1-3)[Gal(b1-4)GlcNAc(b1-2)Man(a1-6)]Man(b1-4)GlcNAc(b1-4)GlcNAc
# Outline: as §1
# [34] = target: Neu5Ac(a2-6)GalNAc(b1-4)GlcNAc6S
# Outline: as §1
# [35] = target: Neu5Ac9Ac(a2-6)Gal(b1-4)GlcNAc
# Outline: as §1
binder,measurement,setting,value
B1,glycan array binding signal (z-score),[1],4.04
same,glycan array binding signal (z-score),[2],2.69
same,glycan array binding signal (z-score),[3],-0.88
same,glycan array binding signal (z-score),[4],-0.915
same,glycan array binding signal (z-score),[5],-0.428
same,glycan array binding signal (z-score),[6],-0.395
same,glycan array binding signal (z-score),[7],-0.166
same,glycan array binding signal (z-score),[8],0.088
same,glycan array binding signal (z-score),[9],3.72
same,glycan array binding signal (z-score),[10],-1.04
same,glycan array binding signal (z-score),[11],3.31
same,glycan array binding signal (z-score),[12],-1.53
same,glycan array binding signal (z-score),[13],-1.02
same,glycan array binding signal (z-score),[14],0.202
same,glycan array binding signal (z-score),[15],-0.374
same,glycan array binding signal (z-score),[16],-0.951
same,glycan array binding signal (z-score),[17],-0.768
same,glycan array binding signal (z-score),[18],-1.26
same,glycan array binding signal (z-score),[19],1.06
same,glycan array binding signal (z-score),Gal3S(b1-4)Glc,2.74
same,glycan array binding signal (z-score),[20],3.52
same,glycan array binding signal (z-score),Gal4S6S(b1-4)GlcNAc,0.175
same,glycan array binding signal (z-score),Gal6S(b1-4)Glc6S,1.48
same,glycan array binding signal (z-score),GalNAc(b1-3)GlcNAc,0.179
same,glycan array binding signal (z-score),GalNAc(b1-4)GlcNAc,3.04
same,glycan array binding signal (z-score),[21],0.796
same,glycan array binding signal (z-score),GalNAc6S(b1-4)GlcNAc,-0.569
same,glycan array binding signal (z-score),[22],2.06
same,glycan array binding signal (z-score),[23],-0.637
same,glycan array binding signal (z-score),[24],-0.378
same,glycan array binding signal (z-score),[25],-0.111
same,glycan array binding signal (z-score),[26],1.1
same,glycan array binding signal (z-score),[27],3.84
same,glycan array binding signal (z-score),[28],-0.847
same,glycan array binding signal (z-score),[29],-0.494
same,glycan array binding signal (z-score),[30],4.03
same,glycan array binding signal (z-score),Neu5Ac(a2-3)Gal(b1-4)Glc,3.29
same,glycan array binding signal (z-score),[31],1.4
same,glycan array binding signal (z-score),[32],1.6
same,glycan array binding signal (z-score),[33],-0.73
same,glycan array binding signal (z-score),[34],-0.126
same,glycan array binding signal (z-score),[35],3.4
